Cycloheximide cs = affects cycloheximide protein synthesis inhibition readout, counter-screen | cell reporter, cycloheximide protein synthesis inhibition counterscreen | AID 2314 | hit rate 12% among 300,000 | max response, %; in the data active = max response mostly above about 13%, no sharp cut-off; inactive = mostly below about 14%; note: read at 38.3 µM for the half of the compounds with a filed dose; 0% is about no effect
Pf growth 96h = inhibits malaria parasite growth, 96 h; P. falciparum luciferase reporter growth, 96 h; Potency, µM (top dose mostly 28.7 µM), for the others: top-dose activity change, negative = inhibition, actives largely listed as inhibitors; hit rate 6.9% among 320,000; AID 504834; note: potency is the fitted concentration of half-maximal effect; % is set by controls: 0 for no effect and ±100 for the full control effect
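Cell-based qHTS: luciferase-tagged P. falciparum in erythrocytes (2% hematocrit, 0.05% parasitemia final) incubated with compounds for 96 hours, 37 C, 5% CO2; luciferase detection reagent then added and luminescence measured.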
SARS PLpro yeast = SARS-CoV PLP inhibition in yeast; S. cerevisiae expressing SARS-CoV PLpro, growth rescue; Potency, µM (highest dose often 32.9 µM), without a hit: at the highest dose activity, positive = growth rescue, hits mostly activators; hit rate 0.19% among 330,000; calls by dose curve; note: potency is the fitted concentration of half-maximal effect; 0% is about no effect; nearly all actives have a fitted effect of over 55% in size
Shiga inhibitor = blocks Shiga toxin action in Vero cells | Vero cells, Shiga toxin protein synthesis inhibition reporter | inhibition, % at 38.7 µM | hit rate 9.2% among 290,000 | AID 2315; in the data active = inhibition mostly above about 28%, no sharp cut-off; inactive = mostly below about 43%; note: 0% is about no effect
NS1 inh = inhibitors of influenza NS1 protein function | hit rate 0.4% among 270,000 | AID 2326 | Potency, µM (highest dose often 46.1 µM), for the others: at the top dose activity, positive = more growth; calls by dose curve; note: potency is the fitted concentration of half-maximal effect; actives are rising curves; nearly all actives have a fitted effect of over 50% in size
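Growth recovery, yeast-based: influenza A NS1 expressed in S. cerevisiae causes slow growth, and suppressors are detected by OD600. The parent strain without NS1 is used as positive control.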
Pf growth 48h = P. falciparum growth inhibition at 48 hours (one generation); Potency, µM (highest dose often 28.7 µM), inactives show at the top dose activity change, negative = inhibition, actives largely listed as inhibitors; P. falciparum luciferase growth in erythrocytes, 48 h; hit rate 5.9% among 310,000; note: potency is the fitted concentration of half-maximal effect; % is set by controls: 0 for no effect and ±100 for the full control effect
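First compound was added to culture medium, then infected red cells at 0.1% parasitemia and 2% hematocrit (final). After incubation at 37 C under 5% CO2, luciferase detection reagent was dispensed and light output recorded.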
Starred values were filed as active, the others as inactive; ? = inconclusive; · = not tested or not shown; [ ] = another dose, or the depositor's remark. The list is not random: actives were taken first. Their share in the collection is about 21%. Unless noted, calls come from the whole dose curve; as a rule, active = well fitted inhibition curve with a large enough effect; inconclusive = small, poorly fitted or top-dose-only effect, or another doubt; inactive = no such curve, though single readings can be large or run the other way.

SMILES	Cycloheximide cs	Pf growth 96h	SARS PLpro yeast	Shiga inhibitor	NS1 inh	Pf growth 48h
CCOC(=O)c1ccc(NC(=O)CSc2nnc(-c3cccs3)n2C)cc1	-3	3.3µM*	-4%	-18	5%	?
COc1cc2ncnc(NCc3ccccc3Cl)c2cc1OC	-2	?	0%	-17	-1%	?
COC(=O)c1cccc(NC(=S)NC(C)C)c1	4	8%	-1%	-3	·	-2%
CCOC(=O)N1CCN(S(=O)(=O)c2c[nH]c(C(=O)OC)c2)CC1	-2	76%	1%	-11	-9%	14%
Cc1ccc(S(=O)(=O)N[C@H](C(=O)O)C(C)C)cc1	·	·	·	·	-3%	·
Fc1ccc(-n2nnc(-c3cccnc3)n2)cc1	42*	98%	-1%	70*	-6%	113%
COc1ccc(CCNC(=O)CCC(=O)N2CCOc3ccccc32)cc1OC	0	-6%	-2%	-2	-9%	-6%
O=C(NCc1ccc2c(c1)OCO2)c1cc(=O)[nH]c2ccccc12	-3	17%	-1%	-3	-5%	-9%
CC[C@@H]1OC(=O)[C@H](C)[C@H](O[C@@H]2C[C@](C)(OC)[C@H](O)[C@H](C)O2)[C@H](C)[C@H](O[C@@H]2O[C@@H](C)C[C@@H](N(C)C)[C@@H]2O)[C@](C)(O)C[C@H](C)C(=NOCOCCOC)[C@H](C)[C@H](O)[C@]1(C)O	·	1.6µM*	·	·	·	-5%[12.8 µM]
COc1ccc(N2CCN(C(=O)CCCOc3cc(=O)n(C)c4ccccc34)CC2)cc1	1	12µM*	7%	-26	-10%	?
Cc1ccc(Cl)cc1NC(=O)Cn1cc2c(n1)CCCC2	-6	2.1µM*	0%	-17	-83%	·
CC(C)C[C@H](NC(=O)[C@H](CO)NC(=O)[C@@H]1CCCN1C(=O)[C@H](Cc1ccc(O)cc1)NC(=O)[C@H](CC(C)C)NC(=O)[C@H](CC(C)C)NC(=O)[C@@H]1CCCN1C(=O)[C@@H](NC(=O)[C@H](CO)NC(=O)[C@H](CO)NC(=O)[C@H](CO)NC(=O)[C@H](CO)NC(=O)[C@@H]1CCCN1C(=O)[C@@H](NC(=O)[C@@H](N)CO)C(C)C)[C@@H](C)O)C(=O)N[C@@H](C)C(=O)N[C@@H](CC(C)C)C(=O)N1CCC[C@H]1C(=O)N[C@@H](C)C(=O)N1CCC[C@H]1C(=O)O	-3	·	·	4	·	·
Cc1cccc(N(C(=O)c2snc(C(N)=O)c2N)C(C(=O)NCC2CCCO2)c2ccc(N(C)C)cc2)c1 (stereo not given)	-5	40%	14%	2	13%	13µM*
CC1(c2ccc(OC(F)F)cc2)NC(=O)N(CC(=O)Nc2ccccc2)C1=O (stereo not given)	19*	51%	1%	72*	9%	28%
Cc1cc(C(=O)CSc2nc3ccccc3[nH]2)c(C)n1C	46*	-2%	-2%	54*	-2%	-39%
O=S(=O)(N/N=C\c1ccccc1O)c1ccc(Cl)cc1	27*	?	4%	51	-35%	1%
CCOc1ccc(C(=O)CSc2nnc(C3CC3)n2C)cc1	14*	-36%	-21%	37*	-3%	1%
CC(=O)N1CCOc2ccc(S(=O)(=O)NCCc3cccc(C)c3)cc21	16	10µM*	-4%	17	-14%	21%
O=C(CSc1nc2ccc(NC(=O)CSc3nnnn3Cc3ccccc3)cc2s1)Nc1ccccc1	1	?	-14%	13	11%	13µM*
CC(=O)Nc1ccccc1C(=O)C(=O)Nc1cccc(Br)c1	37*	?	-5%	100*	3%	26%
COc1ccccc1C(=O)O[C@H]1[C@H](Cc2ccccc2)NS(=O)(=O)[C@H]2C[C@@H]3C=C[C@]12O3	·	5.9µM*	-5%	·	·	?
CCCc1nc2ccccc2c(C(=O)OCC(=O)Nc2ccc(S(=O)(=O)N3CCOCC3)cc2)c1CC	-3	·	-2%	-3	-2%	15µM*
CC(=O)N1CCCc2cc(S(=O)(=O)N3CCCC(C(=O)Nc4ccccc4C)C3)ccc21 (stereo not given)	-3	8%	6%	-4	9%	?
O=C(CCl)N(c1ccccc1)C1CCS(=O)(=O)C1 (stereo not given)	-2	?	-14%	-16	-7%	12µM*
O=C(c1cn(Cc2ccccc2)c2ccccc12)C1CC1	12*	0%	-3%	12	·	-22%
SMILES	Cycloheximide cs	Pf growth 96h	SARS PLpro yeast	Shiga inhibitor	NS1 inh	Pf growth 48h
CC(C)N(CCCNC(=O)C1CCN(S(=O)(=O)N2CCOCC2)CC1)Cc1ccccc1	1	?	4%	-13	0%	34%
Cc1ccccc1NC(=S)c1ccc2ccccc2n1	48*	20%	-25%	97*	2%	-27%
CCOC(=O)c1oc2ccc(/C=N/O)c(Cl)c2c1C	29*	23%	-1%	37	0%	77%
CCc1sc(C(=O)Nc2cccc(C(C)=O)c2)cc1C	28*	72%	-66%	16	-9%	75%
CC(C)(C)OC(=O)N1CCC(CC2CC(c3cccc(Br)c3)=NO2)(C(=O)O)CC1 (stereo not given)	-1	?	3%	-1	-39%	20%
COc1ccc2[nH]c(=O)c(CN(C)C(=O)c3cccs3)cc2c1	7	42%	-1%	26	-8%	6%
Cc1cccc(C)c1NC(=O)CC(NCCc1ccccc1)C(=O)O (stereo not given)	-1	?	16%	-1	7%	5%
NC(=O)[C@@H]1CCOc2c(I)cc([N+](=O)[O-])cc2C(=O)N[C@@H](CO)C(=O)NCC(=O)N1	0	-12%	8%	-2	16%	6%
COC(=O)c1c(C)nn(-c2ccccc2)c1N	5	-8%	11%	-4	?	48%
CC1(C)Cc2c(cnn2-c2ccccc2)C(NC(=O)CCN2CCCC2=O)C1 (stereo not given)	10	15µM*	4%	-4	-2%	10%
C/C(=N\Nc1cc(N2CCCCC2)nc(C)n1)c1ccc(Br)cc1	-1	-4%	-5%	-12	-148%	3.7µM*
S=C1NCN(C2CCCCC2)CN1c1ccccc1	-3	19%	0%	-10	3%	-27%
O=C1c2ccccc2C(=O)N1CCCCN1CCN(CCCCN2C(=O)c3ccccc3C2=O)CC1	·	·	·	·	4%	·
CC(C)C(NC(=O)c1ccc(Cl)cc1)C(=O)NCC1CCCO1 (stereo not given)	-5	22%	2%	-4	-10%	4%
COc1cccc(C(=O)Nc2ccccc2NC(=O)c2cccc(OC)c2)c1	-1	15µM*	1%	·	-19%	29%
CC1CCCN(C(=O)c2ccc3c(=O)n(Cc4ccc5c(c4)OCO5)c(=S)[nH]c3c2)C1 (stereo not given)	-2	7.4µM*	4%	-14	12%	-29%
COc1ccc(C2=NN(C(C#N)c3ccc(OC)c(OC)c3)C(c3ccccc3)C2)cc1 (stereo not given)	43*	·	23%	113*	12%	125%
COc1ccccc1NC(=O)Nc1ccc(N2CCOCC2)cc1	51*	183%	-5%	84*	·	50%
Cc1cccc(/C=C2\CCC(=C3SCCCS3)C2=O)c1	44*	81%	0%	80*	-12%	166%
Cc1ccc(S(=O)(=O)Nc2ccc(Br)cc2/C=N/n2cnnc2)cc1	0	3.7µM*	-54%	-8	-197%	0%
CCN(c1ccc(OC)cc1)S(=O)(=O)N1CCCC(C(=O)NCc2cccc(C)c2)C1 (stereo not given)	-1	?	-1%	-3	-16%	-17%
Cc1ccc(C(=O)Nc2ccccc2N2CCCCC2)cc1[N+](=O)[O-]	-3	?	1%	8	·	-18%
COCCNC(=O)COC(=O)c1cc(-c2ccc(OC)cc2)nc2ccccc12	11	252%	-1%	13	-5%	2%
